The source of these data is PubChem BioAssay.

One test concerns the target Albumin (Bos taurus) (UniProt P02769). The test is described as follows: compounds binding labelled BSA control protein – biochemical, small-molecule microarray, Alexa647 label, 635/667 nm fluorescence, artefact control for SMM control protein annotation, profiling panel (AID 1118).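 Also: score merges 667 nm emission intensity and signal-to-noise per printed compound spot.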 The following applies: BSA-A647 binding, fluorescence 635 nm, higher = more signal.
Test [1] in a line: probe aXIP binding to arrayed compounds – biochemical, NeuroSMM set, 635/667 nm fluorescence, primary screen (AID 1119).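 Also: probe is the protein aXip251-270 applied at 1 µg/mL to compound-printed slides; binding of probe to printed compounds measured as 667 nm fluorescence plus signal to noise.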 As to conditions: small-molecule microarray, higher = more signal, called active from +8 up or from −8 down.
Test [2] is described as follows: probe aNOTCH3 binding on compound microarray – biochemical, small-molecule microarray, 635/667 nm fluorescence, primary screen (AID 1120).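 Also: probe is a biotin-tagged antibody raised against NOTCH3 rather than NOTCH3 protein; score merges spot fluorescence near 667 nm with spot signal to noise.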 The following applies: higher = more signal.
A short description of test [3]: probe aNOTCH2 binding on compound microarray – biochemical, small-molecule microarray, 635/667 nm fluorescence, primary screen (AID 1121).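 Also: score merges feature fluorescence read at 667 nm with its signal to noise.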 The following applies: higher = more signal.
The target of test [4] is Carbonic anhydrase 2 (Homo sapiens) (UniProt P00918). The test is described as follows: compounds binding carbonic anhydrase 2 – biochemical, small-molecule microarray, Alexa647-labelled CAII, profiling panel (AID 1122). The following applies: CAII-A647 binding fluorescence, higher = more signal.
Test [5] is described as follows: COS7 lysate on small-molecule microarray, probe aHis, 635 nm (AID 1123).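 Also: z-score combines 667nm fluorescence intensity with signal-to-noise per printed compound spot.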 The following applies: COS7 cell lysate, fluorescence, higher = more signal.
A short description of test [6]: probe aLAP1 signal on lysate-treated microarray – cell lysate, small-molecule microarray, COS7 lysate, primary screen (AID 1124).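 Also: lysate comes from COS7 cells expressing LAP1 and is applied at 0.3 µg/mL; score merges spot fluorescence near 667 nm with signal-to-noise over triplicate slides.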 As to conditions: probe aLAP1, fluorescence, higher = more signal.
A further test has as its system Sam68 (KHDRBS1). The test is described as follows: compounds binding KHDRBS1 protein – biochemical, small-molecule microarray, 635 nm fluorescence, primary screen (AID 1125).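 Also: score merges 667 nm channel intensity with signal to noise over triplicate slides.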 As to conditions: higher = more signal.
In test [7] the test system is Chordin-like protein 2 (CHRDL2). The test can be described thus: compounds binding chordin-like 2 – biochemical, small-molecule microarray, 635 nm fluorescence, primary screen (AID 1126).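 Also: printed compound slides probed with Chrdl2 protein at 4 µg/mL for 1 h at 4 C; score merges 667 nm emission intensity with signal to noise over three replicate slides.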 As to conditions: fluorescence 635 nm, higher = more signal.
Test [8] concerns the target Concanavalin-A (Canavalia ensiformis) (UniProt P02866). The test can be described thus: compounds binding concanavalin A lectin – biochemical, small-molecule microarray, Alexa647 label, 635 nm, artefact control for SMM control protein annotation, primary screen (AID 1127).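 Also: z combines 667 nm emission intensity with signal-to-noise across three replicate slides.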 The following applies: ConA-A647 binding fluorescence, higher = more signal.
Test [9] is described as follows: compounds binding Alexa647 anti-His antibody – biochemical, small-molecule microarray, 635 nm fluorescence, artefact control for SMM control protein annotation, primary screen (AID 1128).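 Also: score merges feature fluorescence with signal-to-noise for each printed compound spot.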 As to conditions: higher = more signal.
In test [10] the test system is Human papillomavirus type 1a E7 protein (residues 1-88). The test is described as follows: HPV1a E7 small-molecule binders, primary screen, biochemical, small-molecule microarray, residues 1-88, 635 nm (AID 1129). The following applies: small-molecule microarray binding, fluorescence 635 nm; higher = more signal.
The target in test [11] is Focal adhesion kinase 1 (Homo sapiens) (UniProt Q05397). The test can be described thus: PTK2 protein binding on printed compound slides – biochemical, small-molecule microarray, 635/667 nm fluorescence, BSA, DTT, primary screen (AID 1130).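 Also: composite of spot emission at 667 nm and signal to noise over triplicate slides.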 As to conditions: 635 nm fluorescence, higher = more signal.
Focal adhesion kinase 1 (Homo sapiens), sequence (Q05397 whole entry, looked up): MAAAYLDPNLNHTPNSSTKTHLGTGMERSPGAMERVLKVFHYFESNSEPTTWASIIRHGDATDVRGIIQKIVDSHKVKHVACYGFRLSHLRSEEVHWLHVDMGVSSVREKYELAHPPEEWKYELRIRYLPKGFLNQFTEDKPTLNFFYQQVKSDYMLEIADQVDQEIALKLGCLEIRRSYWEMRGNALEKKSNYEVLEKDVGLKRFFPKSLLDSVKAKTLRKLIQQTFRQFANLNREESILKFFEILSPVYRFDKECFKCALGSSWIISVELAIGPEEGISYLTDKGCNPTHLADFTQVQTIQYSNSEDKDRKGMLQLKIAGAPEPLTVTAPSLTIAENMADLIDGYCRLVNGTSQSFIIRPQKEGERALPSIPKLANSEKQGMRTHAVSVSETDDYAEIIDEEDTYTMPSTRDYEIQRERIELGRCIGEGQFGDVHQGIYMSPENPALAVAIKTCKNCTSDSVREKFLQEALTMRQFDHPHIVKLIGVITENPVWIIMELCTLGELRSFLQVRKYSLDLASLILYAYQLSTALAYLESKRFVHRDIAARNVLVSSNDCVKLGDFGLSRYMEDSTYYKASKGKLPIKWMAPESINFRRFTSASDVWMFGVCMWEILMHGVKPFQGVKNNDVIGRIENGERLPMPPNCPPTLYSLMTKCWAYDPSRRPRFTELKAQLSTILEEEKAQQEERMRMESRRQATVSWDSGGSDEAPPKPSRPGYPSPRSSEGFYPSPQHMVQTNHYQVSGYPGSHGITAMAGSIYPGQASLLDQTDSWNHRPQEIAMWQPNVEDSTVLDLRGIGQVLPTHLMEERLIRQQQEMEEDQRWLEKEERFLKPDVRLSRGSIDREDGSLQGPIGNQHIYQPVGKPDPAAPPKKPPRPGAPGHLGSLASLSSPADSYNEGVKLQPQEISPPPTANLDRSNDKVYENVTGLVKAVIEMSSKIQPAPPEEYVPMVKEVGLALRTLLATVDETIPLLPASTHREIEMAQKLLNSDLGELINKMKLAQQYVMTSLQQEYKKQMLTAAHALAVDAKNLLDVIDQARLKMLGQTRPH
In test [12] the test system is Fibrinogen (Alexa647-labelled). The test is described as follows: Alexa647-fibrinogen binding to printed small molecules – biochemical, small-molecule microarray, 635/667 nm fluorescence, artefact control for SMM control-protein annotation, profiling panel (AID 1131).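 Also: z-score merges 667 nm fluorescence with per-spot signal-to-noise over triplicate slides.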 As to conditions: fibrinogen-A647 binding fluorescence, higher = more signal.
In test [13] the target is Follistatin (Homo sapiens) (UniProt P19883). The test is described as follows: FST protein binding to printed compounds – biochemical, small-molecule microarray, 635/667 nm fluorescence, primary screen (AID 1132). As to conditions: 635 nm fluorescence, higher = more signal.
Follistatin (Homo sapiens), sequence (P19883 whole entry, looked up): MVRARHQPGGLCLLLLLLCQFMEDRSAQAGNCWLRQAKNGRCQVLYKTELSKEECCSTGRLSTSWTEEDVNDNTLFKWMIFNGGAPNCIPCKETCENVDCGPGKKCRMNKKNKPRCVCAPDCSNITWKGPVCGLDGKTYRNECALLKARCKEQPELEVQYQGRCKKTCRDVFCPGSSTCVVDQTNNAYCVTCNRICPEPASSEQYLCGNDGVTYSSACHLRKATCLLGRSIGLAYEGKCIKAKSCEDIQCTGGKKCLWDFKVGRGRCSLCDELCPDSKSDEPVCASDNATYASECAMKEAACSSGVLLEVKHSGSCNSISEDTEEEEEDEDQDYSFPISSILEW
Test [14] has as its target Fibroblast growth factor 2 (Homo sapiens) (UniProt P09038). The test is described as follows: basic fibroblast growth factor binding to printed compounds – biochemical, small-molecule microarray, 635/667 nm fluorescence, primary screen (AID 1133). The following applies: FGF2, fluorescence 635/667, higher = more signal.
Test [15] is described as follows: JC-1 mitochondrial potential readout, lung cancer cells – cell-based, A549, JC-1 fluorescence, basal, 24 h, 100 nL, profiling panel (AID 1138).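 Also: A549 lung adenocarcinoma cells under basal conditions with no added stimulus; test concentration not given here.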 The following applies: higher = more signal.
The subject of the next test is Lefty1. The test can be described thus: Lefty1 protein binding to printed compounds – biochemical, small-molecule microarray, 635/667 nm fluorescence, primary screen (AID 1139). As to conditions: fluorescence 635/667, higher = more signal.
For test [16], the system named is wheat germ agglutinin (Triticum aestivum), Alexa647-labelled. The test is described as follows: Alexa647-WGA lectin binding to printed small molecules – biochemical, small-molecule microarray, 635/667 nm fluorescence, artefact control for SMM control-protein annotation, profiling panel (AID 1140).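 Also: score merges 667 nm feature emission with signal to noise over triplicate slides.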 As to conditions: WGA-A647 binding, 635 nm fluorescence, higher = more signal.

For test [17], the target named is Luciferin 4-monooxygenase (Photinus pyralis) (UniProt P08659). The test is described as follows: inhibition of purified Photinus pyralis luciferase – biochemical, luminescence, purified enzyme, 2006 set, primary screen (AID 1141).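 Also: cell-free assay with purified firefly luciferase at 100 ng per well in PBS; test concentration not given here.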 As to conditions: purified firefly luciferase, SteadyGlo luminescence, 30 min; higher = more signal, called active from +8 up or from −8 down.
Luciferin 4-monooxygenase (Photinus pyralis), sequence (P08659 whole entry, looked up): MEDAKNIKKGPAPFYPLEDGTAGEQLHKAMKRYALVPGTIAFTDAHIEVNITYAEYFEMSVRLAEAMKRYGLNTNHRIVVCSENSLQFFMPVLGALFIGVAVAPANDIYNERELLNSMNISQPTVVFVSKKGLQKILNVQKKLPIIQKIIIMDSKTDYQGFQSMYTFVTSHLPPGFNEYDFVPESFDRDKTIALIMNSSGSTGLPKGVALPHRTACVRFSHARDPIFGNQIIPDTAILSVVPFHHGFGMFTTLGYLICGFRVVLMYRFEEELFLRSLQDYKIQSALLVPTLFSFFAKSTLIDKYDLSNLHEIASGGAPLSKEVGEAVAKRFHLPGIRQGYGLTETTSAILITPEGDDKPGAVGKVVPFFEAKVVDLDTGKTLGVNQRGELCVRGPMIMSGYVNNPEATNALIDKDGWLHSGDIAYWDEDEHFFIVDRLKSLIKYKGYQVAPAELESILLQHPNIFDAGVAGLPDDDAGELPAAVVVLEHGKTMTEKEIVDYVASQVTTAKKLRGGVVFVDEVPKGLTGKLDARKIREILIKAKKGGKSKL

The source made the active and inactive calls.

Concanavalin-A (Canavalia ensiformis), sequence (P02866 whole entry, looked up): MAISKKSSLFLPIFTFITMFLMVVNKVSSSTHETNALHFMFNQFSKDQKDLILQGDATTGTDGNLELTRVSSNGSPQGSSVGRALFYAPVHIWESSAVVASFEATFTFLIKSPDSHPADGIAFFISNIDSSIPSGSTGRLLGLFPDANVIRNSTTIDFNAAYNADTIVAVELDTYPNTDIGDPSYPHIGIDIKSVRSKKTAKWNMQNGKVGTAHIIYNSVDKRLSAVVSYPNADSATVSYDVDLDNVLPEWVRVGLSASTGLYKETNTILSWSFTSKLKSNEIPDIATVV
Albumin (Bos taurus), sequence (P02769 whole entry, looked up): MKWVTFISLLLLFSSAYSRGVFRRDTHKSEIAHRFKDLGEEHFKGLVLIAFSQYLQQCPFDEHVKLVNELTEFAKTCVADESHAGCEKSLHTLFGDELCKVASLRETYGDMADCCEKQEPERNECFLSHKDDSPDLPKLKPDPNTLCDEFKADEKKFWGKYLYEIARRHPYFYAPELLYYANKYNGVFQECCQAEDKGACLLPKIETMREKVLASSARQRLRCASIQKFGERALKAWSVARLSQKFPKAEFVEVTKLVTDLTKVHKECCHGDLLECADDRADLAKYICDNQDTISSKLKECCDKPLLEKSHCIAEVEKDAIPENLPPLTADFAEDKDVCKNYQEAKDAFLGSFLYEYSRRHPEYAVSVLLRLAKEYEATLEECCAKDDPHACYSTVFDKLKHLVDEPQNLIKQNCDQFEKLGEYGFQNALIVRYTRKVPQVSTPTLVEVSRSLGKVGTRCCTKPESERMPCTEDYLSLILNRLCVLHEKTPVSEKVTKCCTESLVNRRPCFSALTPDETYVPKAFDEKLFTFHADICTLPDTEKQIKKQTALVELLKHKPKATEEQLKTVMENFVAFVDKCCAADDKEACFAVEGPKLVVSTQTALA
Fibroblast growth factor 2 (Homo sapiens), sequence (P09038 whole entry, looked up): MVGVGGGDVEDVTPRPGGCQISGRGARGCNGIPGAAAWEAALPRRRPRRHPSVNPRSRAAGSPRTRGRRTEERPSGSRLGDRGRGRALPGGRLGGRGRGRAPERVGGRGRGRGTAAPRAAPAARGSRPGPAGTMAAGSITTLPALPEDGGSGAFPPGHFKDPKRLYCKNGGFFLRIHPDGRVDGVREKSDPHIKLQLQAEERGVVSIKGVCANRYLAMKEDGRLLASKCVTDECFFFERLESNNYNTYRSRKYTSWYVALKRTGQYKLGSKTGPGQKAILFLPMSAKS

Consider `C=C(CCCC)/C(=C/C[C@H](OC(=O)c1ccncc1)c1cccc(OCCO)c1)c1cc(C(=O)OC)ccc1OC`, for which the composite z-score with Albumin (Bos taurus) is -0.2; in [2] it was 0.074; in test [3], -0.131; in test [4], 0.0309; in [5] it was 1.09; in [6] it was -0.132. Besides, the composite z-score in the test with Sam68 (KHDRBS1) was 0.711; in test [7], 0.363; in test [8], 0.724; in test [9], 1.06; in test [10], 0.492; in test [11] it was -0.0622. Further, the composite z-score in test [12] was 0.723; in test [13], 0.852; in test [14], 1.59; with Lefty1, 1.17; in [16], 0.311. For the same molecule, the composite Z-score in test [1] is -0.331 (inactive). In addition, the z-score in test [15] is 0.397; in test [17], 0.34 (inactive).

Consider `C[C@@H]1CC[C@H]2C(=O)N3[C@@H](CC[C@@H](C)[C@@H]3c3cccc(N4CCOCC4)c3)C(=O)N2[C@H]1c1cccc(Br)c1`, for which the composite z-score with Albumin (Bos taurus) is 0.718; in test [2], -0.0259; in [3], -0.0956; in test [4] it was 0.459; in [5], 0.425; in test [6], 0.336. The composite z-score is 1.16 in the test with Sam68 (KHDRBS1); 0.932 in [7]; 0.92 in test [8]; 1.52 in [9]; 1.04 in [10]; -0.0269 in [11]. Further, the composite z-score in test [12] came to 0.783; in test [13], 1.12; in test [14] it was 0.555; in the test with Lefty1 it was 1.15; in test [16] it was 1.04. Also, the composite Z-score in [1] is 0.307 (inactive). Further, the results for the z-score in test [15] and in [17] were 2.96 and -1.13 (inactive), respectively.

On to `CCOC(=O)C[C@H]1[C@H](OC(=O)c2ccccc2-c2ccccc2)[C@@H](NC(=O)C2CCCCC2)c2cc(OCCCO)ccc2N1C(=O)c1ccccc1`, for which the composite z-score with Albumin (Bos taurus) is 0.576; in test [2] it was -0.0647; in test [3] it was -0.0784; in test [4] it was 0.393; in [5] it was 0.68; in [6] it was -0.175. Moreover, the composite z-score in the test with Sam68 (KHDRBS1) was 0.692; in [7], 0.173; in test [8], 0.404; in [9], 0.198; in test [10] it was 0.352; in [11] it was -0.268. Besides, the composite z-score in test [12] was 0.334; in test [13], 0.392; in test [14] it was 1.39; in the test on Lefty1, 0.845; in test [16] it was -0.109. Besides, in test [1], the composite Z-score was 0.909 (inactive). In addition, the z-score in test [15] was 1.33; in test [17], -0.539 (inactive).

With `O=C1O[C@H](c2ccccc2)[C@H](c2ccccc2)N2[C@H]1[C@@H](C(=O)NC[C@H](O)c1ccccc1)[C@]1(C(=O)Nc3ccc(C#CC4(O)CCCCCC4)cc31)[C@H]2c1ccc(OCCO)cc1`, the composite z-score in the test with Albumin (Bos taurus) was 0.579; in test [2], 0.108; in [3], -0.109; in test [4] it was 0.603; in test [5], 1.92; in [6], -0.0049. In addition, the composite z-score worked out at 1.31 in the test on Sam68 (KHDRBS1); 0.088 in test [7]; 1.16 in [8]; 2.52 in test [9]; 1.2 in [10]; 0.285 in test [11]. Moreover, the composite z-score in test [12] is 0.641; in test [13], 1.06; in test [14], 1.04; in the test with Lefty1, -0.0254; in [16], 0.959. Moreover, the composite Z-score in test [1] is 0.248 (inactive). Moreover, the figures for the z-score in test [15] and in [17] were -1.2 and -1.23 (inactive), respectively.

`C=CCC(OC(C)=O)[C@@H]1[C@@H](N(Cc2ccc(-c3ccccc3)cc2)C(=O)c2ccc(-c3ccccc3)cc2)c2cc(OCCCO)ccc2N1C(=O)Cc1ccc(OC)cc1` (stereo not given in full): the composite z-score with Albumin (Bos taurus) is 0.4; in test [2] it was 0.0065; in [3], -0.183; in test [4], 0.0703; in [5], 0.0095; in [6] it was 0.061. Besides, the composite z-score in the test with Sam68 (KHDRBS1) was 0.0768; in test [7] it was -0.0682; in test [8], 0.411; in test [9], -0.347; in test [10], 0.328; in test [11], 0.602. In addition, the composite z-score in [12] is 0.466; in [13], 0.856; in test [14], 0.0338; in the test with Lefty1, 0.0287; in test [16], 0.192. Besides, the composite Z-score in test [1] is 0.344 (inactive). The z-score in [15] is 0.764; in test [17], -0.115 (inactive).

As to `COCCOC(=O)N1C(=O)[C@@]2(c3cc(C#CCCO)ccc31)[C@H](C(=O)N1CCCCCCC1)[C@H]1C(=O)O[C@H](c3ccccc3)[C@H](c3ccccc3)N1[C@@H]2c1ccc(O)cc1`, the composite z-score with Albumin (Bos taurus) was determined as 0.792; in test [2] it was 0.715; in [3], 0.102; in test [4], 0.731; in test [5] it was 2.81; in [6] it was 0.837. Moreover, the composite z-score in the test on Sam68 (KHDRBS1) is 1.29; in [7] it was 0.279; in [8], 1.11; in [9] it was 1.12; in test [10], 1.18; in test [11], 1.49. In addition, the composite z-score in test [12] amounted to 0.555; in test [13], 1.34; in [14], 0.661; in the test on Lefty1 it was 0.957; in [16] it was 1.1. Also, the composite Z-score in test [1] was 0.516 (inactive). Also, the results for the z-score in test [15] and in test [17] were 1.65 and -0.888 (inactive), respectively.

Consider `O=C(NCc1ccccc1)c1ccc(Br)cc1[N+](=O)[O-]`, for which the composite z-score in the test with Albumin (Bos taurus) is 0.311; in test [2] it was 0.116; in test [3], -0.0488; in test [4] it was 0.727; in [5], 0.35; in test [6] it was -0.209. In addition, the composite z-score is 0.604 with Sam68 (KHDRBS1); 0.446 in test [7]; 0.899 in test [8]; -0.26 in [9]; 0.292 in test [10]; -0.1 in [11]. Moreover, the composite z-score in [12] is -0.0828; in test [13] it was 0.405; in [14], 0.465; in the test on Lefty1, 0.505; in test [16], 0.352. In addition, the composite Z-score in test [1] was 0.047 (inactive). In addition, the z-score in [15] is 0.543; in [17] it was -0.941 (inactive).

Turning to `CO[C@H]1O[C@H](CO)[C@@H](OC(=O)CCc2ccccc2)[C@@H]2OC(=O)[C@H](Cc3cccc(Br)c3)C/C=C/C[C@@H](Cc3cccc(Br)c3)C(=O)O[C@@H]12`, the composite z-score was 0.803 in the test with Albumin (Bos taurus); -0.15 in [2]; -0.114 in [3]; 0.76 in test [4]; 1.04 in [5]; 0.0054 in [6]. In addition, the composite z-score in the test on Sam68 (KHDRBS1) is 0.7; in test [7], -1.41; in test [8], 0.014; in test [9] it was 0.345; in [10], 0.399; in [11], -0.0961. The composite z-score in [12] is 0.0162; in test [13], -1.19; in test [14], -0.706; in the test on Lefty1 it was -0.752; in test [16], 0.978. Further, the composite Z-score in test [1] is 0.258 (inactive). The z-score in [15] was 0.309; in test [17], -1.07 (inactive).
